Test results taken from PubChem BioAssay AID1159580 (chemical genetic matrix, 2015).
The whole screen tested about 5,500 compounds, of which about 2,000 (36%) were called active. Roughly 18% stayed inconclusive and do not appear here. Cut-off read from the data, not from the text of the source: active = normalized growth mostly below about 0.91 (no sharp cut-off); inconclusive = no clear call, values can overlap the other calls; inactive = mostly above about 0.92. The list shows a part of the results.

Test: chemical genetic growth profiling, strain panel (AID 1159580);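 note: tested at 20 µM; growth read once vehicle control cultures reached saturation at 30 °C; 1 = growth at the plate median or of vehicle wells; lower values mean less growth of the strain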
Conditions: growth OD
[1] = S. cerevisiae deletion strains, locus YHR030C, strain SLT2, stronger effect = lower value
[2] = S. cerevisiae deletion strains, locus YHR079C, strain IRE1, stronger effect = lower value
[3] = S. cerevisiae deletion strains, locus YJL095W, strain BCK1, stronger effect = lower value
[4] = S. cerevisiae deletion strains, locus YJR066W, strain TOR1, stronger effect = lower value
[5] = S. cerevisiae deletion strains, locus YLR113W, strain HOG1, stronger effect = lower value
[6] = S. cerevisiae deletion strains, locus YNL183C, strain NPR1, stronger effect = lower value
[7] = S. cerevisiae deletion strains, locus YOR231W, strain MKK1, stronger effect = lower value
[8] = S. cerevisiae deletion strains, locus YPL256C, strain CLN2, stronger effect = lower value

Measured: normalized growth

Clc1ccc2c(c1)CCc1cccnc1C2=C1CCNCC1
inactive: [1] 0.968 | [2] 0.986 | [3] 1.04 | [4] 0.932 | [5] 1.03 | [6] 0.965 | [7] 0.992 | [8] 0.972

O=C1CCCCC/C=C/CCCCCCCCO1
inactive: S. cerevisiae deletion strains, locus YAL013W, strain DEP1, stronger effect = lower value 0.986 | S. cerevisiae deletion strains, locus YBR021W, strain FUR4, stronger effect = lower value 1.01 | S. cerevisiae deletion strains, locus YBR229C, strain ROT2, stronger effect = lower value 1 | S. cerevisiae deletion strains, locus YCL029C, strain bik1, stronger effect = lower value 1 | S. cerevisiae deletion strains, locus YDL035C, strain GPR1, stronger effect = lower value 0.988 | S. cerevisiae deletion strains, locus YDL074C, strain BRE1, stronger effect = lower value 0.949 | S. cerevisiae deletion strains, locus YDL101C, strain DUN1, stronger effect = lower value 0.994 | S. cerevisiae deletion strains, locus YDL134C, strain PPH21, stronger effect = lower value 0.999 | S. cerevisiae deletion strains, locus YDL185W, strain tfp1, stronger effect = lower value 0.999 | S. cerevisiae deletion strains, locus YDL192W, strain arf1, stronger effect = lower value 0.997 | S. cerevisiae deletion strains, locus YDR101C, strain arx1, stronger effect = lower value 0.979 | S. cerevisiae deletion strains, locus YDR150W, strain NUM1, stronger effect = lower value 1.01 | S. cerevisiae deletion strains, locus YDR162C, strain NBP2, stronger effect = lower value 1 | S. cerevisiae deletion strains, locus YDR318W, strain mcm21, stronger effect = lower value 0.985 | S. cerevisiae deletion strains, locus YDR388W, stronger effect = lower value 0.99 | S. cerevisiae deletion strains, locus YDR502C, strain sam2, stronger effect = lower value 0.969 | S. cerevisiae deletion strains, locus YEL061C, strain CIN8, stronger effect = lower value 0.999 | S. cerevisiae deletion strains, locus YER110C, stronger effect = lower value 0.992 | S. cerevisiae deletion strains, locus YER155C, strain BEM2, stronger effect = lower value 1 | S. cerevisiae deletion strains, locus YER167W, strain BCK2, stronger effect = lower value 0.974 | S. cerevisiae deletion strains, locus YGL078C, strain dbp3, stronger effect = lower value 1 | S. cerevisiae deletion strains, locus YGL086W, strain mad1, stronger effect = lower value 0.988 | S. cerevisiae deletion strains, locus YGL248W, strain PDE1, stronger effect = lower value 1 | S. cerevisiae deletion strains, locus YGR078C, strain PAC10, stronger effect = lower value 0.946 | S. cerevisiae deletion strains, locus YGR135W, strain pre9, stronger effect = lower value 0.956 | S. cerevisiae deletion strains, locus YGR229C, strain SMI1, stronger effect = lower value 0.893 | S. cerevisiae deletion strains, locus YGR252W, strain gcn5, stronger effect = lower value 0.999 | [1] 0.999 | S. cerevisiae deletion strains, locus YHR079C, strain IRE1 (second series), stronger effect = lower value 0.995 | S. cerevisiae deletion strains, locus YHR094C, strain hxt1, stronger effect = lower value 0.997 | S. cerevisiae deletion strains, locus YHR129C, strain ARP1, stronger effect = lower value 0.988 | S. cerevisiae deletion strains, locus YHR200W, strain rpn10, stronger effect = lower value 1 | S. cerevisiae deletion strains, locus YIL066C, strain RNR3, stronger effect = lower value 0.985 | S. cerevisiae deletion strains, locus YIL073C, strain SPO22, stronger effect = lower value 1.01 | S. cerevisiae deletion strains, locus YIL125W, strain kgd1, stronger effect = lower value 0.985 | S. cerevisiae deletion strains, locus YIR030C, strain dcg1, stronger effect = lower value 1 | [3] 0.924 | S. cerevisiae deletion strains, locus YJL134W, strain LCB3, stronger effect = lower value 1 | S. cerevisiae deletion strains, locus YJL168C, strain set2, stronger effect = lower value 0.988 | S. cerevisiae deletion strains, locus YJL187C, strain SWE1 (second series), stronger effect = lower value 1 | S. cerevisiae deletion strains, locus YJR043C, strain POL32, stronger effect = lower value 0.953 | S. cerevisiae deletion strains, locus YJR075W, strain HOC1, stronger effect = lower value 0.944 | S. cerevisiae deletion strains, locus YKL009W, strain mrt4, stronger effect = lower value 1.01 | S. cerevisiae deletion strains, locus YKL068W, stronger effect = lower value 1 | S. cerevisiae deletion strains, locus YKL085W, strain MDH1 (second series), stronger effect = lower value 1.01 | S. cerevisiae deletion strains, locus YKL085W, strain MDH1, stronger effect = lower value 1.01 | S. cerevisiae deletion strains, locus YKL190W, strain CNB1, stronger effect = lower value 1 | S. cerevisiae deletion strains, locus YKR001C, strain vps1, stronger effect = lower value 0.948 | S. cerevisiae deletion strains, locus YLR039C, strain RIC1, stronger effect = lower value 0.869 | S. cerevisiae deletion strains, locus YLR058C, strain SHM2, stronger effect = lower value 1 | S. cerevisiae deletion strains, locus YLR102C, strain apc9, stronger effect = lower value 0.997 | S. cerevisiae deletion strains, locus YLR262C, strain YPT6, stronger effect = lower value 0.859 | S. cerevisiae deletion strains, locus YLR268W, strain sec22, stronger effect = lower value 0.975 | S. cerevisiae deletion strains, locus YLR330W, strain CHS5, stronger effect = lower value 1.01 | S. cerevisiae deletion strains, locus YLR342W, strain FKS1 (second series), stronger effect = lower value 0.968 | S. cerevisiae deletion strains, locus YLR371W, strain rom2, stronger effect = lower value 0.999 | S. cerevisiae deletion strains, locus YLR418C, strain cdc73, stronger effect = lower value 0.848 | S. cerevisiae deletion strains, locus YML016C, strain PPZ1, stronger effect = lower value 1.01 | S. cerevisiae deletion strains, locus YML032C, strain rad52, stronger effect = lower value 0.983 | S. cerevisiae deletion strains, locus YML124C, strain tub3, stronger effect = lower value 0.995 | S. cerevisiae deletion strains, locus YMR078C, strain ctf18, stronger effect = lower value 0.99 | S. cerevisiae deletion strains, locus YMR223W, strain ubp8, stronger effect = lower value 0.973 | S. cerevisiae deletion strains, locus YMR263W, strain SAP30, stronger effect = lower value 0.97 | S. cerevisiae deletion strains, locus YMR307W, strain GAS1, stronger effect = lower value 0.898 | S. cerevisiae deletion strains, locus YNL067W, strain RPL9B, stronger effect = lower value 1.01 | S. cerevisiae deletion strains, locus YNL128W, strain TEP1, stronger effect = lower value 0.978 | S. cerevisiae deletion strains, locus YNL153C, strain GIM3, stronger effect = lower value 0.972 | S. cerevisiae deletion strains, locus YNL233W, strain BNI4, stronger effect = lower value 0.943 | S. cerevisiae deletion strains, locus YNL250W, strain rad50, stronger effect = lower value 0.99 | S. cerevisiae deletion strains, locus YNL271C, strain bni1, stronger effect = lower value 0.991 | S. cerevisiae deletion strains, locus YNL298W, strain CLA4, stronger effect = lower value 0.993 | S. cerevisiae deletion strains, locus YNL307C, strain MCK1, stronger effect = lower value 0.958 | S. cerevisiae deletion strains, locus YNL322C, strain KRE1, stronger effect = lower value 1 | S. cerevisiae deletion strains, locus YNR052C, strain pop2, stronger effect = lower value 1.01 | S. cerevisiae deletion strains, locus YOL006C, strain TOP1, stronger effect = lower value 0.936 | S. cerevisiae deletion strains, locus YOL012C, strain htz1 0.561 | S. cerevisiae deletion strains, locus YOL147C, strain pex11, stronger effect = lower value 1.01 | S. cerevisiae deletion strains, locus YOR061W, strain CKA2, stronger effect = lower value 1.01 | S. cerevisiae deletion strains, locus YOR069W, strain VPS5, stronger effect = lower value 1 | S. cerevisiae deletion strains, locus YOR136W, strain idh2, stronger effect = lower value 0.992 | S. cerevisiae deletion strains, locus YOR144C, strain elg1, stronger effect = lower value 1 | S. cerevisiae deletion strains, locus YOR184W, strain ser1, stronger effect = lower value 0.955 | S. cerevisiae deletion strains, locus YOR316C, strain cot1, stronger effect = lower value 0.999 | S. cerevisiae deletion strains, locus YPL055C, strain LGE1, stronger effect = lower value 0.996 | S. cerevisiae deletion strains, locus YPL241C, strain CIN2, stronger effect = lower value 1.01 | S. cerevisiae deletion strains, locus YPR119W, strain clb2, stronger effect = lower value 0.994 | S. cerevisiae deletion strains, locus YPR141C, strain kar3, stronger effect = lower value 0.991 | S. cerevisiae deletion strains, locus YPR163C, strain tif3, stronger effect = lower value 1.01 | S. cerevisiae deletion strains, locus YPR167C, strain met16, stronger effect = lower value 1 | S. cerevisiae deletion strains, strain wtn01, stronger effect = lower value 0.96 | S. cerevisiae strains, strain wild type, stronger effect = lower value 0.97

COC(=O)[C@@H]1C[C@H](OC(C)=O)C(=O)[C@H]2[C@@]1(C)CC[C@H]1C(=O)O[C@H](c3ccoc3)C[C@]21C
inactive: [1] 1 | [2] 0.994 | [3] 1 | [4] 0.936 | [5] 1.03 | [6] 0.957 | [7] 0.985 | [8] 1.01
